# Source: PubChem BioAssay
# USP7 block = inhibitors of human USP7 deubiquitinase; purified USP7, Ub-rhodamine cleavage fluorescence; inhibition, % at 20 µM; 0.3% of 47,000 active; AID 1645854, 2021
# USP8 inh = inhibitors of human USP8 deubiquitinase | Ubiquitin carboxyl-terminal hydrolase 8 (Homo sapiens), P40818 | purified USP8, Ub-rhodamine cleavage fluorescence, 30 min | inhibition, % at 20 µM | 4.2% of 47,000 active | AID 1645853, 2021
# UCHL1 block = inhibitors of human UCHL1 deubiquitinase; Ubiquitin carboxyl-terminal hydrolase isozyme L1 (Homo sapiens), P09936; purified UCHL1, Ub-rhodamine cleavage fluorescence; inhibition, % at 20 µM; 0.2% of 47,000 active; AID 1645859, 2021
# USP10 inh = inhibitors of human USP10 deubiquitinase; purified USP10, Ub-rhodamine fluorescence, 60 min; inhibition, % at 20 µM; 1.1% of 47,000 active; AID 1645856, 2021
# Active calls of the source: *. Sampled rows, rich in hits. Any-hit rate of the full collection: about 5%. Cut-off read from the data, not from the text of the source: active = inhibition above about 30%; inactive = the rest.
SMILES,USP7 block,USP8 inh,UCHL1 block,USP10 inh
CC1(C)Cc2c(sc3nc(SCc4ccccc4)nc(N4CCCC4)c23)CO1,-1,2,-1,-3
COc1ccccc1CNC(=O)Cn1cnc2c(-c3ccccc3)csc2c1=O,15,70*,5,40*
COc1ccc(NC(=O)Cn2cc(C(=O)c3ccc(F)cc3)c(=O)c3cc(C)ccc32)cc1,16,23,8,41*
CC(C(=O)NCCc1ccccc1)n1nc(-c2ccccc2)c2cc(Cl)ccc21 (stereo unspecified),2,31*,2,3
COc1ccc(C2CC(c3ccccc3OC)n3ncnc3N2C(=O)c2ccccc2)cc1 (stereo unspecified),11,21,9,0
N#Cc1c(-c2ccco2)ccn2nc(-c3ccc(Cl)cc3Cl)nc12,2,43*,1,-4
N#CN=C(N)N=Cc1ccc2c(c1)OCO2,0,5,-3,1
CCCCOC(=O)c1c(C)oc2c1cc(NS(=O)(=O)c1ccc(CC)cc1)c1ccccc12,1,45*,2,9
CC(Sc1nc2nn(-c3ccccc3)c(=O)c-2c2n1CCCCC2)C(=O)Nc1ccc(C#N)cc1 (stereo unspecified),12,-7,8,9
COc1cccc(Cn2cnc3c(NS(=O)(=O)c4ccc(Cl)cc4)c(C)c(C)cc32)c1,16,49*,-4,18
Cc1[nH]c2ccccc2c1CCNC(=O)c1cc2cc(Cl)ccc2oc1=O,0,56*,5,-3
COc1ccc(/C=C/C(=O)Nc2nc3n(n2)C(c2ccccc2)CC(=O)N3)cc1 (stereo unspecified),13,73*,7,21
COc1ccc(C2/C(=C(\O)c3ccccc3)C(=O)C(=O)N2c2nc3ccc(F)cc3s2)cc1 (stereo unspecified),1,8,-2,41*
Cc1cccc(Nc2nnc(Cc3ccccc3)c(=O)[nH]2)c1,16,59*,2,16
CCc1ccc(NS(=O)(=O)c2ccc(-c3cnc(C)o3)cc2)cc1,8,6,7,2
Cc1cc(C)c(NC(=O)Cn2c(=O)n(Cc3ccccc3)c(=O)c3nn(C)cc32)c(C)c1,4,41*,5,1
Cc1ccc(CN2CC[C@@H]3[C@H]2C(=O)NC[C@H](CCC(=O)N2CCOCC2)N3C)cc1,2,12,3,-1
Cc1noc(-c2cc3c(ccc4ccccc43)oc2=O)n1,-9,-11,-7,-4
O=C(O)c1ccccc1C(=O)Nc1ccc(SC(C(=O)Nc2ccccc2Cl)c2ccccc2)cc1 (stereo unspecified),-2,-1,4,49*
COc1ccccc1CC(=O)N(C)C(c1ccccc1)c1ccccc1,1,-5,3,10
CC(C)CNC(=O)c1ncn2c1CN(CC1CC1)S(=O)(=O)c1ccccc1-2,2,4,0,0
CCc1nnc(CN2CCCC2Cn2cccn2)o1 (stereo unspecified),0,4,-2,-3
CCC(=O)N1CCc2ccccc2C1C(=O)NCc1ccc(SC)cc1 (stereo unspecified),-78,-9,-7,-9
CCCCN1CCS(=O)(=O)c2c(Cl)c(F)nc(Oc3ccc(OC)cc3)c21,7,50*,7,9
O=C(Cc1ccc(-n2c(=O)c3ccccc3n(Cc3cccc(F)c3)c2=O)cc1)NC1CCCC1,6,21,-2,16
SMILES,USP7 block,USP8 inh,UCHL1 block,USP10 inh
O=C(COc1ccccc1-c1nnc(-c2ccccc2)o1)NCc1ccccc1Cl,3,-47,0,1
Cc1ccc(CS(=O)(=O)c2cn(CC(=O)NCc3ccco3)c3ccccc23)cc1,-16,34*,0,3
CCOc1ccc(NC(=O)Cn2c(=O)n(CCC(=O)NCc3ccco3)c(=O)c3ccccc32)cc1,0,45*,8,45*
O=C(Nc1ccc2nc(CCc3ccccc3)[nH]c2c1)c1ccncc1,6,0,1,-3
Cn1cnc(S(=O)(=O)NC2CCCc3ccccc32)c1 (stereo unspecified),-2,4,-5,1
CNc1nc2c(c(=O)n1C)CN(C(=O)Nc1cccc3ccccc13)CC2,-86,90*,28,21
Cc1ccc(NS(=O)(=O)c2cccc(C(=O)NC3CCN(Cc4ccccc4)CC3)c2)c(C)c1,2,-1,7,0
O=c1[nH]c(C2CCN(S(=O)(=O)c3ccc(S(=O)(=O)NC4CCCCC4)cc3)CC2)nc2c1nnn2Cc1ccc(F)cc1,8,36*,7,36*
CCOc1ccccc1CN1CCC[C@@H](Cn2nnc(-c3ccncc3)n2)C1,1,25,2,0
